Calls of active or inactive are those of the source.
Tests used:
[1] = test system: PRMT1 (protein arginine N-methyltransferase 1); test: PRMT1 binders on small-molecule microarrays, primary screen, biochemical, small-molecule microarray, 635 nm fluorescence (AID 1088); details: small-molecule microarray binding, higher = more signal;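 note: binding of Prmt1 protein to compounds spotted on small-molecule microarray slides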
[2] = yeast growth modulation, basal conditions, primary screen, YJM789 clinical isolate, OD600, 24 h (AID 1089);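 note: growth of clinical yeast isolate S. cerevisiae YJM 789 seeded 1000 cells per well; test concentration not given here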; details: S. cerevisiae YJM789 growth, higher = more signal, called active from +8 up or from −8 down
[3] = fission yeast growth modulation, primary screen, strain 972, OD600, 24 h, no modulator (AID 1090);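 note: basal condition with compound alone and no growth modifier present; test concentration not given here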; details: S. pombe 972 growth, higher = more signal, called active from +8 up or from −8 down
[4] = S. cerevisiae growth modulation with rapamycin, primary screen, strain BY4716, OD600, 96 h (AID 1091); details: higher = more signal, called active from +8 up or from −8 down; note: test concentration not given here
[5] = target: Torsin-1A-interacting protein 2 (Homo sapiens) (UniProt Q8NFQ8); test: LULL1 binders on small-molecule microarray, primary screen, cell lysate, human LULL1 lysate, 635/667 nm fluorescence (AID 1092); details: hLULL1 lysate binding, 635 nm fluorescence, higher = more signal;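 note: probe is lysate of COS7 cells overexpressing human LULL1; score merges per-feature 667 nm fluorescence with signal-to-noise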
Sequence of Torsin-1A-interacting protein 2 (Homo sapiens) (Q8NFQ8 whole entry, looked up): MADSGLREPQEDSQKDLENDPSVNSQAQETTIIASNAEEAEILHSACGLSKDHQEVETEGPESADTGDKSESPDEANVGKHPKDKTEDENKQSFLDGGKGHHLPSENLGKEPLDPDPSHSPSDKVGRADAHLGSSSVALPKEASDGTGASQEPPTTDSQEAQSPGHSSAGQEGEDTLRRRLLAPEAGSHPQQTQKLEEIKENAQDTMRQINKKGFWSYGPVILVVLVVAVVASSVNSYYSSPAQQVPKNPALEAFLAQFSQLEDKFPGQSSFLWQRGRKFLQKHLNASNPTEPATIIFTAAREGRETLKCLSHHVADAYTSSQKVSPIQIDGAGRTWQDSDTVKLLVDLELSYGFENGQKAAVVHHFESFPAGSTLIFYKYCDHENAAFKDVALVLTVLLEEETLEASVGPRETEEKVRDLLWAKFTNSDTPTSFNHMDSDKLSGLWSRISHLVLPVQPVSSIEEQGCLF

[6] = E. coli growth modulation, two-sided OD650, primary screen, E. coli filamentation project, strain DRC41, 24 h (AID 1093); details: OD650, 24 h, higher = more signal, called active from +8 up or from −8 down;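 note: MC1000 strain lacking acrAB efflux and sulA so SOS filamentation is blocked; test concentration not given here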
[7] = small-molecule microarray binders of probe aLefty2, primary screen, biochemical, biotinylated probe, 635/667 nm fluorescence (AID 1094); details: higher = more signal;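 note: score merges spot fluorescence near 667 nm with spot signal-to-noise ratio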
[8] = test system: Noggin (protein binding on small-molecule microarray); test: Noggin binders on small-molecule microarray, primary screen, biochemical, 635/667 nm fluorescence (AID 1095); details: 635 nm fluorescence, higher = more signal;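 note: score merges 667 nm feature fluorescence with signal to noise over triplicate slides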
[9] = target: Neurogenic locus notch homolog protein 3 (Homo sapiens) (UniProt Q9UM47); test: NOTCH3 binders on small-molecule microarray, primary screen, biochemical, 635/667 nm fluorescence (AID 1096); details: NOTCH3 binding, 635 nm fluorescence, higher = more signal
Sequence of Neurogenic locus notch homolog protein 3 (Homo sapiens) (Q9UM47 whole entry, looked up): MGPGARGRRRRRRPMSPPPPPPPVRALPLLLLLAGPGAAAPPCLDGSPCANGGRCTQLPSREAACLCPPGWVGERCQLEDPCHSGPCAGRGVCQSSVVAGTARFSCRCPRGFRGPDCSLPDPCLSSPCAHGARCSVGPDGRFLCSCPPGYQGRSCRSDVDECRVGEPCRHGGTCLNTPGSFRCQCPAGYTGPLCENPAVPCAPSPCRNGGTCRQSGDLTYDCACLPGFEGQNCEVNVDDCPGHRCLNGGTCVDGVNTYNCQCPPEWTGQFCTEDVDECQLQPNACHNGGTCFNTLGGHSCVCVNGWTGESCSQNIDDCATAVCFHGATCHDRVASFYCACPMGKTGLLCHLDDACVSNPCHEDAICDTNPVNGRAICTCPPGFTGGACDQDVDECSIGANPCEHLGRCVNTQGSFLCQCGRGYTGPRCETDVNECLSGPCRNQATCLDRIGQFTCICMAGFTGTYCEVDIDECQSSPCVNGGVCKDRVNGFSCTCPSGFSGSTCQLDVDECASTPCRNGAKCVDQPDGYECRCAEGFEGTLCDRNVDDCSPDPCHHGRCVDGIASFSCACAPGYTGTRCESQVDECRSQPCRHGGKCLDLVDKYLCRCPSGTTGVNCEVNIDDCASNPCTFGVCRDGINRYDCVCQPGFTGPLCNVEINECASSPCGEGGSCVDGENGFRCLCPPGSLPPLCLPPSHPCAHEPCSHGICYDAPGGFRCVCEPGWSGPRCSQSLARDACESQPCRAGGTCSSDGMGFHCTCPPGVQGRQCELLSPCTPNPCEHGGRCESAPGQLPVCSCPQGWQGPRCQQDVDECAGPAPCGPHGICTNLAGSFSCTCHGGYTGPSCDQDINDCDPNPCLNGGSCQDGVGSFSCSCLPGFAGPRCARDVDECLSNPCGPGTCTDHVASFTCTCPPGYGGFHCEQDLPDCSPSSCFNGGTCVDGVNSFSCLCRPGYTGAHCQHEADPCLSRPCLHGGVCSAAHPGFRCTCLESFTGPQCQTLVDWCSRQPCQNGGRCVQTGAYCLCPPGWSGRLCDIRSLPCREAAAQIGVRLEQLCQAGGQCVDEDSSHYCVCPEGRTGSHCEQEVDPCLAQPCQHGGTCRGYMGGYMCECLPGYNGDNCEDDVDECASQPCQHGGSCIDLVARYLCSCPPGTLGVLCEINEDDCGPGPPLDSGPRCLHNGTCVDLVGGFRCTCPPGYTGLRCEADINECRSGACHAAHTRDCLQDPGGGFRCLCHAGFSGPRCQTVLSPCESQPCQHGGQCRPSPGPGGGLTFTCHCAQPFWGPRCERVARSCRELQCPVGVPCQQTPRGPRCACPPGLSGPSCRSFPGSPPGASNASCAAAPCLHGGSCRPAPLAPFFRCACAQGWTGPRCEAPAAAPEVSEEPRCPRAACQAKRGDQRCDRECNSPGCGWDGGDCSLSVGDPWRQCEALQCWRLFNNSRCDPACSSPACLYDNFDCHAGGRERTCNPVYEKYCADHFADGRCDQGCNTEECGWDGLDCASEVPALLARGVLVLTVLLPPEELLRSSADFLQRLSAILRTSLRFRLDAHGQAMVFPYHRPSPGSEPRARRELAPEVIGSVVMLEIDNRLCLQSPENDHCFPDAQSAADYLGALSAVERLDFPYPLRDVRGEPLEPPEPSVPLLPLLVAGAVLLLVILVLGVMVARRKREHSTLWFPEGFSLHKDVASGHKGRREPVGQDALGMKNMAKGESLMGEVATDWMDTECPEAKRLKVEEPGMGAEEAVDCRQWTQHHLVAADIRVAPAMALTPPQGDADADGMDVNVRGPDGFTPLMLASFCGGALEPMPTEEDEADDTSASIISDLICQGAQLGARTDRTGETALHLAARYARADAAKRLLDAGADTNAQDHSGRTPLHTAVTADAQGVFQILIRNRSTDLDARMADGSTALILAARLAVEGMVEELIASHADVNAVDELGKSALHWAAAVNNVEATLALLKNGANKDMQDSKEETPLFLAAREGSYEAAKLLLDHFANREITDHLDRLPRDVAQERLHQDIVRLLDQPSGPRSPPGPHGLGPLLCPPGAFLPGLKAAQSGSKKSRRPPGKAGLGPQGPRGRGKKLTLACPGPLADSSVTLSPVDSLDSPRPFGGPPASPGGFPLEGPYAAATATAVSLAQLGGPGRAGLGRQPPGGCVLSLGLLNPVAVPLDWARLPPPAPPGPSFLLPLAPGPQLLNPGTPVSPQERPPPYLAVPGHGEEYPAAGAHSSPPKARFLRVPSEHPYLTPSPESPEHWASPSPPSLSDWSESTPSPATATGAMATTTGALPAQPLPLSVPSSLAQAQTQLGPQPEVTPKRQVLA

[10] = small-molecule microarray binders of probe aEGFR, primary screen, biochemical, biotinylated probe, 635/667 nm fluorescence (AID 1097); details: higher = more signal;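 note: probe is a biotinylated anti-EGFR antibody binding compounds printed on slides; score combines fluorescence near 667 nm and signal to noise of each spot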

Structure (SMILES) | composite z-score [1] | z-score [2] | z-score [3] | z-score [4] | composite z-score [5] | z-score [6] | composite z-score [7] | composite z-score [8] | composite z-score [9] | composite z-score [10]
O=C1C[C@]2(c3ccc([N+](=O)[O-])cc3)C(=O)N(CCN3CCOCC3)c3cc(CO)ccc3[C@H]2N1CC12CC3CC(CC(C3)C1)C2 | -0.286 | -1.31 (inactive) | -0.324 (inactive) | -2.77 (inactive) | 1.81 | 0.679 (inactive) | 0.0023 | -0.323 | 0.111 | -0.156
COCCOC(=O)N1C(=O)[C@@]2(c3cc(C#CC4(O)CCCCCC4)ccc31)[C@H](c1ccc(OCCO)cc1)N1[C@H](c3ccccc3)[C@H](c3ccccc3)OC(=O)[C@H]1[C@@H]2C(=O)NC[C@H](O)c1ccccc1 | 1.55 | 2.19 (inactive) | 0.874 (inactive) | 6.86 (inactive) | 2.87 | 1.6 (inactive) | -0.0212 | 0.816 | 1.03 | -0.0555
COC(=O)CC1OC1[C@H](C)[C@@H](OC)C(C)C (stereo not given in full) | 0.12 | -0.132 (inactive) | -4.41 (inactive) | 1.24 (inactive) | -0.481 | 0.453 (inactive) | 0.121 | 0.291 | -0.556 | -0.151
CN1C(=O)C2C(C1=O)C1C=C(CCCO)C2C(c2ccc(CN3CCCC3)cc2)N1C (stereo not given) | -0.0446 | -0.363 (inactive) | 0.652 (inactive) | -0.14 (inactive) | -0.0999 | 0.145 (inactive) | -0.193 | -0.347 | -0.575 | -0.133
Cn1cccc1C(O)C1C=CC2C(=O)NC(=O)C2N1Nc1ccccn1 (stereo not given) | 0.408 | 0.0886 (inactive) | 1.23 (inactive) | 0.0533 (inactive) | -0.503 | -0.975 (inactive) | -0.19 | -0.0645 | -0.929 | 0.0865
c1ccc(C2NCCc3c2[nH]c2ccccc32)cc1 (stereo not given) | -0.339 | -0.272 (inactive) | -2.36 (inactive) | -0.962 (inactive) | 0.872 | -0.937 (inactive) | -0.126 | 0.388 | -0.246 | 0.122
CC(C)C[C@@H]1NC(=O)[C@H]2C[C@@H](C(=O)O)[C@@H](c3ccc(O)cc3)N2C1=O | 0.879 | 0.634 (inactive) | -0.213 (inactive) | 1.83 (inactive) | 1.15 | 0.831 (inactive) | 0.449 | 0.4 | 0.436 | 0.0577
Cc1ccc(C2CC=C(C(=O)O)CN2S(=O)(=O)c2ccc(C)cc2)cc1 (stereo not given) | 0.732 | 0.0388 (inactive) | 1.02 (inactive) | 0.856 (inactive) | 2.49 | -1.16 (inactive) | 0.0527 | 0.153 | 0.984 | -0.071
CO[C@H]1COC(=O)CC=C[C@H](C)[C@@H](NS(=O)(=O)c2ccc(C)cc2)COC(=O)CC=C[C@@H]1C | 0.855 | -3.93 (inactive) | -2.23 (inactive) | -2.35 (inactive) | -0.716 | -1.11 (inactive) | -0.118 | 0.659 | 0.66 | -0.12
CC(C)CON=C1C[C@@H](O)[C@@H](O)[C@@H]2[C@@H]3C(=O)N(C[C@@H]4CCCO4)C(=O)[C@@H]3CC[C@H]12 | 0.976 | -1.04 (inactive) | 0.042 (inactive) | -0.435 (inactive) | 1.39 | 0.134 (inactive) | -0.234 | 0.468 | 0.668 | -0.0191
CCOC(=O)NN=C1C[C@@H](O)[C@@H](O)[C@@H]2[C@@H]3C(=O)N(C(C)(C)C)C(=O)[C@@H]3CC[C@@H]12 | -0.172 | -1.04 (inactive) | 0.213 (inactive) | -0.626 (inactive) | -0.786 | 0.572 (inactive) | -0.0569 | 0.261 | -0.861 | 0.0021
COC(=O)[C@H](C)NC(=O)CCC1CC(OC(=O)NCCc2ccc(F)cc2)CC2(CCCC(COC(=O)NCC(c3ccccc3)c3ccccc3)O2)O1 (stereo not given in full) | 0.915 | 0.304 (inactive) | 0.917 (inactive) | 1.56 (inactive) | 1.88 | 0.115 (inactive) | -0.175 | 0.409 | 0.897 | -0.094
O=C1c2ccccc2[C@@]2(Cc3ccccc3N(C3CC3)C2=O)[C@H](c2ccc(CO)cc2)N1Cc1ccccc1C(F)(F)F | 0.51 | -0.104 (inactive) | -0.995 (inactive) | -1.47 (inactive) | 1.83 | -2.03 (inactive) | 0.104 | -1.31 | -0.0714 | -0.171
O=C1[C@H]2[C@H]3[C@H](O)[C@H](O)CC(=NOCc4ccccc4)[C@@H]3CC[C@H]2C(=O)N1C1CCCCC1 | 1.1 | 0.704 (inactive) | -3.36 (inactive) | 0.485 (inactive) | 1.32 | 0.0212 (inactive) | -0.166 | -0.129 | 0.287 | -0.13
CCOC(=O)CCN1C(=O)[C@H]2[C@H]3[C@H](O)[C@H](O)CC(=NNC(=O)OCc4ccc(OC)cc4)[C@@H]3CC[C@H]2C1=O | 0.372 | -0.162 (inactive) | 0.151 (inactive) | -0.3 (inactive) | 0.97 | 0.0856 (inactive) | -0.157 | 0.38 | 1.08 | -0.0986
COc1ccc(COC(=O)NN=C2C[C@@H](O)[C@@H](O)[C@@H]3[C@@H]4C(=O)N(Cc5ccc6c(c5)OCO6)C(=O)[C@@H]4CC[C@@H]23)cc1 | -0.291 | -1.65 (inactive) | -0.654 (inactive) | -0.731 (inactive) | 0.529 | -0.486 (inactive) | 0.63 | -0.666 | -0.303 | -0.187
CC(C)CN1CCc2nc(-c3ccccc3)c3c(c2CC1)CO[C@@H](C)C3 | -0.36 | 0.175 (inactive) | -0.327 (inactive) | -0.378 (inactive) | -0.39 | 0.102 (inactive) | 0.061 | 0.364 | 0.0668 | 0.0657
C=CCN1C(=O)[C@]2(O[C@H](CCn3cc(CCO)nn3)[C@@H]([Si](C)(C)c3ccc(OC)cc3)[C@@H]2C)c2cc(N3CCOC3=O)ccc21 | 1.19 | -0.621 (inactive) | -0.111 (inactive) | -0.0506 (inactive) | 2.79 | -0.342 (inactive) | -0.271 | 0.432 | 0.231 | -0.256
CN1C(=O)C2C=CC(C(O)c3ccc(Br)cc3)N(N(c3ccccc3)c3ccccc3)C2C1=O (stereo not given) | 0.289 | 0.351 (inactive) | 1.27 (inactive) | 2.27 (inactive) | 1.94 | -1.24 (inactive) | 0.238 | -0.482 | 0.585 | 0.146
CC(CCC(=O)OC[C@H]1O[C@H](C#Cc2ccccc2)C=C[C@@H]1Oc1ccc(C)cc1)=NOC[C@@H](O)COCc1ccco1 | -0.25 | 0.594 (inactive) | 0.134 (inactive) | 0.108 (inactive) | -0.486 | 0.147 (inactive) | -0.356 | -3.08 | -1.76 | -0.428
CN1C(=O)[C@@]2(CCC(=O)OC(C)(C)C)N=C(c3ccc(OCCCO)cc3)O[C@H]2c2ccccc21 | 1.54 | -1.08 (inactive) | -2.19 (inactive) | 0.0793 (inactive) | 2.82 | 1.43 (inactive) | 0.0112 | 0.747 | 0.736 | -0.168
CC(C)[C@@H](OCc1ccccc1)[C@H](C)C=NO[C@H](C)c1cn([C@H](CO)Cc2ccccc2)nn1 | 1.55 | -2.33 (inactive) | -3.29 (inactive) | -1.26 (inactive) | 0.825 | -0.671 (inactive) | -0.153 | 0.453 | 0.712 | -0.0828
O=C1[C@H]2[C@H]3[C@H](O)[C@H](O)CC(=NOC[C@@H](O)COCc4ccco4)[C@H]3CC[C@H]2C(=O)N1C1CCCCC1 | 1.1 | 0.432 (inactive) | -0.299 (inactive) | 0.356 (inactive) | -0.522 | -0.263 (inactive) | -0.0841 | 1.19 | 0.214 | -0.0141
C=CC[C@@H]1C=C[C@H](ON=C[C@@H](OC)[C@H](C)C=CCC(=O)OC)[C@@H](CO)O1 | 0.325 | 0.78 (inactive) | 0.173 (inactive) | 0.634 (inactive) | 0.485 | 0.23 (inactive) | -0.124 | 0.471 | -0.39 | 0.0129
O[C@@H](Cc1ccccc1)[C@H]1C2C=CCCC(c3ccccc3)=C2CN1Cc1cccc(Cl)c1 (stereo not given in full) | 1.44 | -0.122 (inactive) | -3.65 (inactive) | -1.09 (inactive) | 1.73 | 2.78 (inactive) | -0.106 | 0.96 | 1.12 | -0.0549
CO[C@@H]1COC(=O)CC=C[C@@H](C)[C@@H]2C=C[C@@H](O)[C@@H](COC(=O)CC=C[C@H]1C)O2 | 1.44 | -1.85 (inactive) | -0.862 (inactive) | -0.562 (inactive) | -0.284 | -0.552 (inactive) | -0.19 | 1.29 | 0.0667 | -0.0112
C=CCC(OC(C)=O)[C@@H]1[C@@H](N(Cc2cc3ccccc3o2)C(=O)Cc2ccc(F)cc2)c2cc(OCCCO)ccc2N1C(=O)Cc1ccc(OC)cc1 (stereo not given in full) | -1.46 | -1.54 (inactive) | -0.644 (inactive) | -0.624 (inactive) | -0.362 | -0.824 (inactive) | -0.198 | -0.0439 | -1.37 | -0.131
O=C1O[C@@H](c2ccccc2)[C@@H](c2ccccc2)N2[C@@H](c3ccc(O)cc3)[C@]3(C(=O)Nc4ccccc43)[C@@H](C(=O)O)[C@H]12 | 1.24 | 0.462 (inactive) | -0.253 (inactive) | -0.408 (inactive) | 2.45 | 1.14 (inactive) | -0.0753 | -0.335 | 0.166 | -0.041
CCOC(=O)[C@H](CC(C)C)NC(=O)CCC1CC(OC(=O)NCc2cccc3ccccc23)CC2(CCCC(COC(=O)NCCc3ccccc3OC)O2)O1 (stereo not given in full) | 1.28 | -0.133 (inactive) | -0.0584 (inactive) | 0.407 (inactive) | 2.96 | -0.197 (inactive) | -0.0505 | 0.686 | 0.957 | -0.0304
CC(C)NC(=O)[C@@H]1c2ccccc2C(=O)N(CC23CC4CC(CC(C4)C2)C3)[C@H]1c1ccc(CO)cc1 | 1.57 | -1.44 (inactive) | -1.81 (inactive) | -0.241 (inactive) | 2.68 | 1.43 (inactive) | -0.143 | 0.701 | 1.04 | 0.0633
